{"source": "PubChem BioAssay AID651599", "about": "(National Center for Advancing Translational Sciences (NCATS), 2012)", "note": "Results filed as inconclusive are left out. Activity calls are given as the source filed them. The call rests on the fitted dose curve; in most records, active means well fitted inhibition curve with a large enough effect; inconclusive means small, poorly fitted or top-dose-only effect; inactive means no such curve, though single readings can be large or run the other way. On the % scale 0 is the no-effect control and ±100 the full control effect; potency means the concentration at half of the fitted maximal effect."}
{"target": "Tumor susceptibility gene 101 protein (Homo sapiens) (UniProt Q99816)", "sequence (Q99816 whole entry, looked up, the tested form may be a part)": "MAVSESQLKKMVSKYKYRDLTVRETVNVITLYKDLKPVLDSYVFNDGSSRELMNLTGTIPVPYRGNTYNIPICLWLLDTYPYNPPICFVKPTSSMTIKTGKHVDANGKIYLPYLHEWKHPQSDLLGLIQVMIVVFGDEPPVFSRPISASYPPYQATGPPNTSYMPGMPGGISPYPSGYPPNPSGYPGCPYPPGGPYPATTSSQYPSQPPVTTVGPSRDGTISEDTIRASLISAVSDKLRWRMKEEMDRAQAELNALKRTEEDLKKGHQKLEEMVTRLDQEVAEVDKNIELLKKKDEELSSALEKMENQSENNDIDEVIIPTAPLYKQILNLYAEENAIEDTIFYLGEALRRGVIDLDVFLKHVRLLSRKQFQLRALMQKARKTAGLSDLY", "assay": "qHTS Assay for Iinhibitors of HIV-1 Budding by Blocking the Interaction of PTAP/TSG101: Hit Validation in TR assay", "conditions": "Tsg101 binding domain + Texas Red-labeled PTAP peptide, fluorescence polarization, 20 min; series mostly up to 57.5 µM; activity change, negative = inhibition: at the top concentration", "from_the_text": "Stages of the HIV-1 replication cycle, specifically virus assembly and release, provide underexploited targets for the development of novel antiviral inhibitors. The late stages of HIV-1 replication are mediated by the Gag precursor protein, Pr55Gag. Expression of Pr55Gag is both necessary and sufficient for the production of virus-like particles from Gag-expressing cells. The Gag protein hijacks key host proteins involved in endocytic machinery of the host cell to promote endosomal processing and viral budding. The budding process requires a direct interaction between a […] (PTAP) motif in the p6 domain of Gag and the cellular endosomal sorting protein known as Tsg101. In this way, the Gag PTAP motif promotes the host cells to recruit viral particles to the plasma membrane where the new viral particles are released, effectively turning the host cells into viral factories. A fluorescence anisotropy assay has been developed to quantitatively measure the PTAP-Tsg101 interaction which can be used to screen for inhibitors of this interaction.\nThis hit validation assay is similar to the primary assay but uses the Texas Red label instead of FITC.\nNIH Molecular Libraries Probe Production Network [MLPCN]\nNIH Chemical Genomics Center [NCGC]\nPI Name: Dr. Eric Freed, NCI\nTwo uL of the Tsg101 binding domain in buffer (10 mM HEPES pH 7.5; 0.15 M NaCl, 0.01% Tween 20; 3 mM EDTA;0.1 mM TCEP) was dispensed into Greiner black MB 1536-well plates (final concentration 10 uM). Then, 23 nL of compounds or DMSO were delivered to each well using a pin tool. Finally, 2 uL of a TR-labeled peptide containing the PTAP motif (1) in the same buffer was dispensed (50 nM final concentration) and the binding was allowed to proceed for 20 min. at r.t. Fluorescent polarization was determined using TR excitation and polarized emission filters on a Perkin Elmer Viewlux.\nKeywords: Tsg101, PTAP, Gag, HIV, fluorescent polarization, MLSMR, MLPCN, NIH Roadmap, qHTS, NCGC"}
{"smiles": "O=C1CCN2C=Nc3cccc4ccc1c2c34", "activity change, negative = inhibition": "-14.5% (inactive)"}
{"smiles": "Nc1ccc(-c2c3ccc(=O)cc-3oc3cc(O)ccc23)cc1C(=O)O", "Potency": "36.6 µM (active)"}
{"smiles": "CCc1cccc2cc3c(N)c(C(=O)Nc4ccc(S(=O)(=O)N5CCCC5)cc4)sc3nc12", "activity change, negative = inhibition": "-58.6% (inactive)"}
{"smiles": "O=c1oc2c(CN3CCCCC3)c(O)ccc2cc1-c1nc2ccccc2[nH]1", "activity change, negative = inhibition": "-9.27% (inactive)"}
{"smiles": "Oc1ccc2ccccc2c1N=Nc1nccs1", "activity change, negative = inhibition": "226% (inactive)"}
{"smiles": "Cc1ccc2nc(-c3ccco3)c(Nc3ccccc3)n2c1", "activity change, negative = inhibition": "-12.8% (inactive)"}
{"smiles": "c1ccc2c(c1)CCCN2Cc1nnnn1CC1CCCO1", "note": "(stereo not given)", "Potency": "18.3 µM (active)"}
{"smiles": "CN(C)CCNc1ccc2ncn3c4ccc(O)cc4c(=O)c1c23", "activity change, negative = inhibition": "-0.118% (inactive)"}
{"smiles": "Oc1oc(-c2ccccc2)nc1C=Nc1cccc2ccccc12", "activity change, negative = inhibition": "-19.4% (inactive)"}
{"smiles": "CCCN1C(=O)/C(=C\\C=C2\\N(CC)c3ccccc3C2(C)C)SC1=S", "activity change, negative = inhibition": "4.53% (inactive)"}
{"smiles": "Oc1c(C=Nc2ccccc2)sc2ccccc12", "Potency": "36.6 µM (active)"}
{"smiles": "COc1ccc(OC)c(-c2c3cc(O)c(=O)cc-3oc3cc(O)c(O)cc23)c1", "Potency": "32.6 µM (active)"}
{"smiles": "O=C(C1=NN(c2ccccc2)C2C(=O)N(c3ccccc3)C(=O)C12)c1ccccc1", "note": "(stereo not given)", "activity change, negative = inhibition": "-19.4% (inactive)"}
{"smiles": "CCOc1ccc(NC(=O)N(C2CCCCC2)C(C)c2ccncc2)cc1", "note": "(stereo not given)", "activity change, negative = inhibition": "-7.55% (inactive)"}
{"smiles": "CN(N=Nc1ccc([N+](=O)[O-])cc1)c1ccccc1", "activity change, negative = inhibition": "27.1% (inactive)"}
{"smiles": "O=C(Nc1nc2c(s1)CN(Cc1ccccc1)CC2)c1cccc(S(=O)(=O)N2CCc3ccccc32)c1", "activity change, negative = inhibition": "19.5% (inactive)"}
{"smiles": "c1ccc(-c2cn3nc(-c4ccccc4)c(-c4ccccc4)nc3n2)cc1", "activity change, negative = inhibition": "46.9% (inactive)"}
{"smiles": "CC(=O)Nc1ccc(N=Cc2c(O)c(C(=O)Nc3ccccc3)cc3ccccc23)cc1", "activity change, negative = inhibition": "34.2% (inactive)"}
{"smiles": "CCN(CC)c1ccc(/C=C(\\C#N)C(=O)c2ccc(Br)cc2)cc1", "activity change, negative = inhibition": "-13.5% (inactive)"}
{"smiles": "Nc1c(C(=O)Nc2ccccc2F)sc2nc(Cc3ccccc3)cc(C(F)(F)F)c12", "activity change, negative = inhibition": "-25.9% (inactive)"}
{"smiles": "O=C1NC(=S)/C(=C\\c2ccc(-c3ccccc3Cl)o2)S1", "activity change, negative = inhibition": "2.19% (inactive)"}
{"smiles": "CCCCCCCCOc1ccc(C2OC34CCCCC3C(C#N)(C#N)C2(C#N)C(=N)O4)cc1", "note": "(stereo not given)", "activity change, negative = inhibition": "-17.2% (inactive)"}
{"smiles": "O=C(C1=NN(c2ccccc2)C2C(=O)N(c3ccccc3Cl)C(=O)C12)c1ccccc1", "note": "(stereo not given)", "activity change, negative = inhibition": "19.6% (inactive)"}
{"smiles": "Cc1cc(=O)oc2ccc(OC(=O)CN3C(=O)c4cccc([N+](=O)[O-])c4C3=O)cc12", "activity change, negative = inhibition": "-7.07% (inactive)"}
{"smiles": "CSC1=NSC2=NC(=O)/C(=C/c3coc4ccccc4c3=O)C(=N)N12", "activity change, negative = inhibition": "-61.3% (inactive)"}
{"smiles": "Cn1cc(/C=C2\\SC(=S)N(NC(=O)c3ccccc3)C2=O)c2ccccc21", "activity change, negative = inhibition": "22.4% (inactive)"}
{"smiles": "CC(C)CCN1C(=O)c2cccc3c(N)ccc(c23)C1=O", "activity change, negative = inhibition": "-6.02% (inactive)"}
{"smiles": "O=Cc1nccc2ccccc12", "activity change, negative = inhibition": "395% (inactive)"}
{"smiles": "Oc1ccc2ccccc2c1-c1sc(Nc2ccccc2)n[n+]1-c1ccc(F)cc1", "activity change, negative = inhibition": "3.44% (inactive)"}
{"smiles": "Cc1nc(Cl)c2c(n1)NC1=C(O2)C(=O)CCC1", "activity change, negative = inhibition": "22% (inactive)"}
{"smiles": "O=[N+]([O-])c1cc(Cl)cc(/C=N/NC(=S)Nc2ccc(S(=O)(=O)N3CCOCC3)cc2)c1O", "activity change, negative = inhibition": "-12.7% (inactive)"}
{"smiles": "C=CCn1c(=O)/c(=C/c2ccc(C)o2)s/c1=C(/C#N)C(=O)c1ccccc1", "activity change, negative = inhibition": "2.16% (inactive)"}
{"smiles": "CCCCn1c(SCC(=O)c2cc(OC)ccc2OC)nc2cc(S(N)(=O)=O)ccc21", "activity change, negative = inhibition": "-3.13% (inactive)"}
{"smiles": "CC(=O)Nc1ccc2nc3c(=O)[nH]c(=O)[nH]c3nc2c1", "activity change, negative = inhibition": "-18.7% (inactive)"}
{"smiles": "CCOC(=O)C1CCCN(c2nc3ccccc3nc2C(C#N)C(=O)NCc2ccccc2)C1", "note": "(stereo not given)", "activity change, negative = inhibition": "3.32% (inactive)"}
{"smiles": "CCCCNc1ccc2c3c(cccc13)C(=O)N(CCCC)C2=O", "activity change, negative = inhibition": "-13.2% (inactive)"}
{"smiles": "CN1CCCc2cc3c(C(F)(F)F)cc(=O)oc3nc21", "activity change, negative = inhibition": "4.6% (inactive)"}
{"smiles": "CCN1CC=C2C(C#N)=C(N)C(C#N)(C#N)[C@H](c3cccc(OC)c3OC)[C@H]2C1", "activity change, negative = inhibition": "-12.5% (inactive)"}
{"smiles": "O=C(NCc1cccc(F)c1)c1cccc2c1C(=O)c1ccc(N3CCC(Cc4ccccc4)CC3)cc1S2(=O)=O", "activity change, negative = inhibition": "-8.59% (inactive)"}
{"smiles": "CCN(CC)S(=O)(=O)c1ccc(C(=O)/C=C/c2ccc(-c3ccc([N+](=O)[O-])cc3)o2)cc1", "activity change, negative = inhibition": "25.5% (inactive)"}
